# Reference: the supplement of paper PMC10849652
# The full data set covers some 7,900 targets. This sample favours those with a hit. About 0.6% of all pairs of compound and target were hits. A number with no mark means an inactive call.
# Key:
# Assay in all cases: log2 fold change, soluble protein after heating vs DMSO (PISA); higher = thermal stabilisation; K562 cells, 10 uM, 30 min; active = over 0.2 and 3.5 SD of the protein, either way, in both replicates (recomputed)
# [1] = compound: CC[C@@H]1C(=O)N(C)c2cnc(Nc3ccc(C(=O)NC4CCN(C)CC4)cc3OC)nc2N1C1CCCC1
# Method in brief: (§1)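 Thermal stability values are relative to control samples and come from duplicates. They are expressed as log2 fold changes. For measurement, K562 cells (2×10^6 cells/mL) received 10 μM compound for 30 min, and aliquots were heated for 3 min over 48°C-58°C, pooled, and extracted at 4°C in PBS with 0.5% NP-40. Soluble protein, the supernatant after 21,000xg for 90 min, was quantified by TMTpro 16plex LC-MS/MS with equalised channel sums.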
# volasertib = compound: CC[C@@H]1C(=O)N(C)c2cnc(Nc3ccc(C(=O)N[C@H]4CC[C@H](N5CCN(CC6CC6)CC5)CC4)cc3OC)nc2N1C(C)C [volasertib]
# Method in brief: as §1
# [2] = compound: CC[C@H](C)N1C=C(C2=C(C=C(C=C21)C3=CN=C(C=C3)N4CCNCC4)C(=O)NCC5=C(C=C(NC5=O)C)C)C
# Method in brief: as §1
# epoxomicin = compound: CC[C@H](C)[C@@H](C(=O)N[C@@H]([C@@H](C)O)C(=O)N[C@@H](CC(C)C)C(=O)[C@]1(CO1)C)NC(=O)[C@H]([C@@H](C)CC)N(C)C(=O)C [epoxomicin]
# Method in brief: as §1
# [3] = compound: CCn1c(C(=O)N(C2CC2)C2CC2)cc2c3c(ncn3C)c(Nc3cc(C)n(C)n3)nc21
# Method in brief: as §1
# [4] = compound: CCn1cc(-c2ccnc3[nH]c(-c4cccc(CN(C)C)c4)cc23)c(-c2ccc(NC(=O)N(C)C)cc2)n1
# Method in brief: as §1
# [5] = compound: CN(C)CC(=O)Nc1ccc2[nH]c(=O)c3ccccc3c2c1
# Method in brief: as §1
# rosiglitazone = compound: CN(CCOC1=CC=C(C=C1)C[C@H]2C(=O)NC(=O)S2)C3=CC=CC=N3 (racemic) [rosiglitazone]
# Method in brief: as §1
# [6] = compound: CN1C2=C(C3=C1C(=O)N(N=C3)CC4=CC(=CC=C4)N)SC(=C2)S(=O)C
# Method in brief: as §1
# [7] = compound: CN1CCC(CNc2ccc3ncc(-c4cccc(OC(F)(F)F)c4)n3n2)CC1
# Method in brief: as §1
# UniProt Q96T51, sequence (Q96T51 whole entry, looked up): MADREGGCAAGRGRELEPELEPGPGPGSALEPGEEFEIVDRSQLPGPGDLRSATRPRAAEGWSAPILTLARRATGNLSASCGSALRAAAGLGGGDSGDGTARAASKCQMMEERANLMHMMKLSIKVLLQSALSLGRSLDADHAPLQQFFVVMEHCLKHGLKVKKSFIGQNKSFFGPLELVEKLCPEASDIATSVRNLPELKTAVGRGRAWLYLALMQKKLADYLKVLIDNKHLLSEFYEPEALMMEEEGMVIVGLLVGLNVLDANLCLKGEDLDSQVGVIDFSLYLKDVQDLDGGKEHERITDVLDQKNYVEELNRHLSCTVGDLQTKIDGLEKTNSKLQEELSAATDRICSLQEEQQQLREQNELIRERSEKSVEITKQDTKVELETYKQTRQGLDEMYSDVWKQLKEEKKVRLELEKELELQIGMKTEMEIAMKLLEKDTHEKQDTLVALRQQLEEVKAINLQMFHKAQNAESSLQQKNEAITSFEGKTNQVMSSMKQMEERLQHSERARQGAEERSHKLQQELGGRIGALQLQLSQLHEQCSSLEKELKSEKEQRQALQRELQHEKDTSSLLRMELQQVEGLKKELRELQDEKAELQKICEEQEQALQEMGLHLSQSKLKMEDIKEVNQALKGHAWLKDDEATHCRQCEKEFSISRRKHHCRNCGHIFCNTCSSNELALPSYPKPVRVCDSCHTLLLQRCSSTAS
# UniProt Q8IZE3, sequence (Q8IZE3 whole entry, looked up): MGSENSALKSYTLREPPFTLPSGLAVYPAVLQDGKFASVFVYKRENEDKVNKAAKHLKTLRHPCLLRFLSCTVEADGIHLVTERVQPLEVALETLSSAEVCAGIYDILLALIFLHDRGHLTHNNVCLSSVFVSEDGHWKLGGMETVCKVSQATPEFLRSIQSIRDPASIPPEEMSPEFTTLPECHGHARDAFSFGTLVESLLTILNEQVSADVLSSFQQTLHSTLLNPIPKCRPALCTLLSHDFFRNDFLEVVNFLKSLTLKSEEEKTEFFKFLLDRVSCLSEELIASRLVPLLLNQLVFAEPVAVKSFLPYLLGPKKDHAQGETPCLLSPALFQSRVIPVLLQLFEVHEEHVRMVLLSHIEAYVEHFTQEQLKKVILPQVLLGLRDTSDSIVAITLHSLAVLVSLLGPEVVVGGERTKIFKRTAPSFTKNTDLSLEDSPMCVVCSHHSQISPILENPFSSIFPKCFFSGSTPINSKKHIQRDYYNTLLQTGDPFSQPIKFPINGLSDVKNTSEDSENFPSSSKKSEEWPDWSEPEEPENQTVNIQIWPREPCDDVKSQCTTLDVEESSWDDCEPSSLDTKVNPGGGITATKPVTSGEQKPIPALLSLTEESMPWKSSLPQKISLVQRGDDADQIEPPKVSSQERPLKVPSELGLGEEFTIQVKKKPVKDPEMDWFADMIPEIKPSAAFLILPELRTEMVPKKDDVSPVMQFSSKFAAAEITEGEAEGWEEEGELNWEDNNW
# UniProt Q7L4I2, sequence (Q7L4I2 whole entry, looked up): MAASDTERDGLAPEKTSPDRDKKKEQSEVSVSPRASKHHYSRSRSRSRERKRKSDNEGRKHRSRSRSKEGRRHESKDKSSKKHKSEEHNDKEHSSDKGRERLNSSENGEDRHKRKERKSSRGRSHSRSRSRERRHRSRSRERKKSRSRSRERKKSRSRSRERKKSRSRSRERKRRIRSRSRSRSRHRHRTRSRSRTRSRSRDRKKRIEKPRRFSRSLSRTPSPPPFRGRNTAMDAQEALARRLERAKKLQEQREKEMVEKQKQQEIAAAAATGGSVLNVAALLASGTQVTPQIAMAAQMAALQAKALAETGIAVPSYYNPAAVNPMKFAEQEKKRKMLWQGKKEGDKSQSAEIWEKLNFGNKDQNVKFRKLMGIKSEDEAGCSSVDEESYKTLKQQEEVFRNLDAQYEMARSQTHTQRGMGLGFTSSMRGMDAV
# UniProt Q99496, sequence (Q99496 whole entry, looked up): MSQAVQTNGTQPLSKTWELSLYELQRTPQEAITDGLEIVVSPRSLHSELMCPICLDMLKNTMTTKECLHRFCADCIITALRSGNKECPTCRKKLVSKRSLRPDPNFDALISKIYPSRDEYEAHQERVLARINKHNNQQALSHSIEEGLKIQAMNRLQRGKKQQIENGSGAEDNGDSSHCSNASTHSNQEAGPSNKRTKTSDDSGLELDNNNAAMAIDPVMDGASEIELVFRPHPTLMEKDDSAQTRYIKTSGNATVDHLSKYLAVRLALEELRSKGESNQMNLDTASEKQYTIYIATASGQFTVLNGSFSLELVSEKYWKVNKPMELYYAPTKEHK
# UniProt Q8WWV3, sequence (Q8WWV3 whole entry, looked up): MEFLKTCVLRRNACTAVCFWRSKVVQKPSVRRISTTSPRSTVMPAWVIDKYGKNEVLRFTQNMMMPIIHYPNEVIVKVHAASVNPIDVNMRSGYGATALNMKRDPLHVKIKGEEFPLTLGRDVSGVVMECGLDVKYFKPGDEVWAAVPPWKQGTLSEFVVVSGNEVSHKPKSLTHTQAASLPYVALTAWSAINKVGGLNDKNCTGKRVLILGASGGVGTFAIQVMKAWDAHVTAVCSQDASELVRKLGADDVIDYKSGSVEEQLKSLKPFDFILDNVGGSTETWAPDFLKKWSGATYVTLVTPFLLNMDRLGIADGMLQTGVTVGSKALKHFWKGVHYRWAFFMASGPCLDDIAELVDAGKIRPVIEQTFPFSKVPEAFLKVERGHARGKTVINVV
# UniProt Q9NTJ5, sequence (Q9NTJ5 whole entry, looked up): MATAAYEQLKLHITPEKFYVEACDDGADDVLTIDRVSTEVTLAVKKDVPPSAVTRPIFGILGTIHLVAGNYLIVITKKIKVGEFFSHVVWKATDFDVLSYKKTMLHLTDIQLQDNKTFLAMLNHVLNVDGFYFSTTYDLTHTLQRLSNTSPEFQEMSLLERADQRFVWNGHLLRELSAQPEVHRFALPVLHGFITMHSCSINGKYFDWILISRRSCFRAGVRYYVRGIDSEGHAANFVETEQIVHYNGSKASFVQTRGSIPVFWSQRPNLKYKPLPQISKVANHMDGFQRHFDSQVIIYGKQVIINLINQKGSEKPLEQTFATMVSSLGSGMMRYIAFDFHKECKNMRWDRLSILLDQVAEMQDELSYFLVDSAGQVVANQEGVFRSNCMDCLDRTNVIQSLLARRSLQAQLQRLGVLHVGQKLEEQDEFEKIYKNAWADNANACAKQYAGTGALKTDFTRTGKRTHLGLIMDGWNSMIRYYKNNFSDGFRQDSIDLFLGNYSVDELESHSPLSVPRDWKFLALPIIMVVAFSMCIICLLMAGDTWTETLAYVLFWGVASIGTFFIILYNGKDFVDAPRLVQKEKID
# UniProt Q9UBS8, sequence (Q9UBS8 whole entry, looked up): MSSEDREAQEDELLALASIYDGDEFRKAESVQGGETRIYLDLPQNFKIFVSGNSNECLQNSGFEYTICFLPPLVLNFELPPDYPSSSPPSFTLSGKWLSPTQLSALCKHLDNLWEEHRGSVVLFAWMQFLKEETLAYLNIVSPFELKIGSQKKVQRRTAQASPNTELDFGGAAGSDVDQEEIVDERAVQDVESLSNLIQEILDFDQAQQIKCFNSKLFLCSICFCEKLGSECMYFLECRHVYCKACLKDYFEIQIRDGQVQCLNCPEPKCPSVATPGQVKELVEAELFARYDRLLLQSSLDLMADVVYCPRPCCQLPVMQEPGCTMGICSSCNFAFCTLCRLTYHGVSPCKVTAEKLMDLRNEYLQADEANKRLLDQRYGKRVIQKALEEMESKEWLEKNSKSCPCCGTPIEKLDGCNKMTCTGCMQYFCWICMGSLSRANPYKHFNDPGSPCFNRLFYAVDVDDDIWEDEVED
# UniProt Q9NR46, sequence (Q9NR46 whole entry, looked up): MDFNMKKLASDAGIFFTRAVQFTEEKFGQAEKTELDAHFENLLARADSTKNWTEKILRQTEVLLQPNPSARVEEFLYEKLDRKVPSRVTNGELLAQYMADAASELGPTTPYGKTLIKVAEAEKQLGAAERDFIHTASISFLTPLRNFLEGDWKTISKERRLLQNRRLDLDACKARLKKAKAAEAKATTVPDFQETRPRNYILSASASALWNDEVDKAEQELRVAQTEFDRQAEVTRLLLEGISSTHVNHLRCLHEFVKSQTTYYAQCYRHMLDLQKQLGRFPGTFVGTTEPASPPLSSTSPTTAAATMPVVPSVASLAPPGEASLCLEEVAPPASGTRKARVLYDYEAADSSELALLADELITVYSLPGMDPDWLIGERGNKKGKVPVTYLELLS
# UniProt P49756, sequence (P49756 whole entry, looked up): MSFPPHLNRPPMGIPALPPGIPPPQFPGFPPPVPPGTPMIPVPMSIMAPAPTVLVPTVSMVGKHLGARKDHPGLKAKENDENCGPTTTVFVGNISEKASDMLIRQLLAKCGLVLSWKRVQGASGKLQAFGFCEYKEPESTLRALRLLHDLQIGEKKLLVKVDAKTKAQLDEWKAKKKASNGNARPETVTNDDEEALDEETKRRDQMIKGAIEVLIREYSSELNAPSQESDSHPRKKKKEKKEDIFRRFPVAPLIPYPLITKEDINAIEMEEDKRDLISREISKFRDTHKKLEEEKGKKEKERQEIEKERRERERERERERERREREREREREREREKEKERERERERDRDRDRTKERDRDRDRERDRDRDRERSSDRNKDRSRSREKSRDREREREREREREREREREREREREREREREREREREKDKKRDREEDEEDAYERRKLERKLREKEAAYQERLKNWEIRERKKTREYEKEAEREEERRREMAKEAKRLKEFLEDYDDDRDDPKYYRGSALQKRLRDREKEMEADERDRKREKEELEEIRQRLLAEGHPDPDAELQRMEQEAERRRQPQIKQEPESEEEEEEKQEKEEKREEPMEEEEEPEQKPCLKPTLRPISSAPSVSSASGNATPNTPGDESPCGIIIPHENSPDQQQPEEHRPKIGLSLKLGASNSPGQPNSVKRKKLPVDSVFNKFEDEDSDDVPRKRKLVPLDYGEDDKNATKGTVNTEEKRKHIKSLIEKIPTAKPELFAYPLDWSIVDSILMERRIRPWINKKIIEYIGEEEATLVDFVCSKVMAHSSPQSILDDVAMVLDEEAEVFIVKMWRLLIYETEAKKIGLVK
Target,log2 fold change [1],log2 fold change (volasertib),log2 fold change [2],log2 fold change (epoxomicin),log2 fold change [3],log2 fold change [4],log2 fold change [5],log2 fold change (rosiglitazone),log2 fold change [6],log2 fold change [7]
SACM1L (UniProt Q9NTJ5),-0.193,-0.534 (active),-0.001,0.019,0.029,-0.019,0.033,0.021,-0.076,0.031
SERINC3 (UniProt Q13530),0.165,0.075,-0.144,-0.092,0.029,-0.064,0.043,0.049,-0.014,0.046
SLC12A9 (UniProt Q9BXP2),0.014,-0.034,-0.016,0.059,0.037,-0.016,-0.02,0.034,-0.075,-0.136
RBM4 (UniProt Q9BWF3),-0.043,-0.3 (active),0.057,-0.018,-0.079,0.059,-0.024,-0.034,0.129,-0.091
SCAF8 isoform 2 (UniProt Q9UPN6),-0.065,-0.27,0.037,0.101,-0.003,0.071,0.1,0.091,-0.045,0.015
RPS5 (UniProt P46782),0.103,0.337,0.065,-0.079,0.025,0.059,-0.036,-0.073,0.089,0.044
RPS27A (UniProt P62979),-0.061,0.36,0.05,-0.078,0.021,0.033,-0.153,-0.145,0.155,0.194
RCN3 (UniProt Q96D15),-0.033,0.053,-0.031,-0.118,0,-0.007,-0.019,0.029,-0.03,-0.234
RBM8A (UniProt Q9Y5S9),-0.051,-0.041,0.038,0.005,0.021,0.014,-0.037,-0.004,-0.035,0.065
RPS14 (UniProt P62263),0.043,0.362,0.023,-0.031,0.015,0.122,-0.066,-0.056,0.095,0.158
RNPEP (UniProt Q9H4A4),0.015,-0.303 (active),0.078,0.042,-0.074,-0.09,0.034,0.077,-0.036,-0.119
SCAMP2 (UniProt O15127),-0.009,0.052,-0.01,0.001,0.065,0.043,0.061,-0.043,-0.006,-0.1
RSRC2 (UniProt Q7L4I2),0.003,-0.032,-0.022,0.031,0.006,-0.043,0.007,0.008,-0.028,-0.025
SCYL3 isoform 2 (UniProt Q8IZE3),-0.114,-0.327 (active),0.047,0.058,0.034,-0.101,-0.021,-0.012,-0.05,-0.015
RPP14 (UniProt O95059),0.079,0.07,-0.048,-0.06,0.013,0.08,-0.04,-0.021,-0.076,0.244 (active)
RAC1 (UniProt P63000),-0.024,0.03,0.026,0.019,0.019,0.044,0.05,0.069,-0.067,0.35 (active)
RPS4X (UniProt P62701),0.173,0.419,0.056,-0.22,0.032,0.108,-0.089,-0.086,0.177,0.148
RBM25 (UniProt P49756),0.024,-0.239,-0.019,0.015,-0.104,0.074,0.041,-0.019,0.086,-0.07
RPS6KA2 isoform 2 (UniProt Q15349),-0.136,-0.179,0.034,0.041,0.133,-0.126,0.025,0.072,-0.038,-0.313
RHEB (UniProt Q15382),0.038,0.013,-0.014,0.002,0.022,0.02,0.016,0.026,-0.068,-0.003
SEC23IP (UniProt Q9Y6Y8),-0.069,-0.005,0.032,-0.009,-0.101,-0.057,0.012,0.289,-0.008,-0.133
RPS3 (UniProt P23396),0.147,0.34,0.011,-0.125,0.033,0.125,-0.071,-0.064,0.085,0.045
RAB8B (UniProt Q92930),0.036,0.033,-0.039,0.229,-0.011,0.003,0.013,0.085,-0.05,0.227
RSL1D1 (UniProt O76021),0.301,0.399,0.012,-0.517,-0.065,0.155,-0.214,-0.299,0.374,0.591
RNF14 (UniProt Q9UBS8),-0.054,-0.288 (active),0.037,-0.075,0.002,-0.032,-0.019,0.032,-0.049,-0.025
RUFY1 (UniProt Q96T51),-0.145,-0.355 (active),0.07,-0.015,0.009,0.06,0.033,0.036,0.032,-0.058
RAB3IL1 (UniProt Q8TBN0),-0.018,-0.136,-0.001,-0.001,-0.014,-0.15,0.009,0.029,-0.035,0.013
RTN4IP1 (UniProt Q8WWV3),-0.118,-0.196,-0.059,-0.02,0.009,-0.079,-0.003,0.965 (active),-0.219,-0.12
RNF2 (UniProt Q99496),-0.045,-0.169,-0.307 (active),0.168,0.1,0.012,0.007,0.036,0.063,-0.03
SH3GLB2 (UniProt Q9NR46),-0.148,-0.378 (active),0.072,0.041,-0.058,-0.101,0.033,0.041,0.016,-0.254
